Measurements taken from PubChem BioAssay (NCATS).
Inconclusive results are not listed. The source made the active and inactive calls. Unless noted, calls follow the shape of the dose curve; as a rule, active = well fitted curve in the direction sought with a large enough effect; inconclusive = small, poorly fitted or top-dose-only effect, or another doubt; inactive = no such curve, though single readings can be large; an effect the other way counts as inactive or inconclusive.

Columns and labels:
[1] = Quantitative High-Throughput drug screen in 47 multiple myeloma cell lines against the NCATS MIPE library collection: OPM2_DSMZ cell viability assay (AID 1919872); also: nearly all actives have a fitted effect of over 30% in size; also: potency is read from the fitted curve at half-maximal effect
Outline: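 CellTiter-Glo luminescence (ATP) after 48 h compound exposure, 37C/5% CO2; 500 cells/well; MIPE 4.0 approved/investigational drugs pinned in; DMSO = 100%, media only = 0% viability.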

[2] = qHTS drug screen for cell cycle checkpoint inhibitors in PARPi-resistant BRCA-mutant ovarian cancer cell lines. (AID 1963452; calls by dose curve); conditions: PEO1/OlaR viability, CellTiter-Glo luminescence, 96 h, stronger effect = lower value
Outline: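 PEO1, PEO4 and PEO1/OlaR ovarian cancer cells, 600 per well, exposed 96 h at 37C to a dilution series. Viability read by CellTiter-Glo luminescence, normalized to DMSO and empty wells; activity summarized as Z-AUC.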

[3] = qHTS for identification of novel therapeutic agents for treatment of microphthalmiaassociated transcription factor (MiT) renal cell carcinoma (RCC) (AID 1963991; calls by dose curve; also: potency is read from the fitted curve at half-maximal effect); conditions: CellTiter-Glo, 48 h; for z-score: stronger effect = lower value
Outline: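 Viability of three TFE3-fusion renal carcinoma lines measured by CellTiter-Glo after 48 h treatment with each of 1912 compounds at 11 concentrations. Responses scaled between DMSO (100%) and empty wells (0%) before curve fitting.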

[4] = qHTS profiling for inhibitors of Plasmodium falciparum proliferation (AID 504749); also: nearly all actives have a fitted effect of over 60% in size; also: potency is read from the fitted curve at half-maximal effect;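 as to activity, negative = inhibition: 0% = DMSO vehicle and full inhibition = artemisinin control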; conditions: P. falciparum in erythrocytes, SYBR Green DNA, 72 h
Outline: (§1)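 Quantitative HTS: compounds pinned into medium, infected erythrocytes added (0.3% parasitemia, 2.5% hematocrit), 72 h culture at 37 C under 5% CO2. Saponin/Triton lysis with SYBR Green I, overnight RT, then fluorescence read.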

3D7 = experiment: as above; conditions: P. falciparum in erythrocytes, SYBR Green DNA, 72 h; series mostly up to 28.7 µM
Outline: as §1

7G8 = experiment: as above; conditions: P. falciparum in erythrocytes, SYBR Green DNA, 72 h; series mostly up to 28.7 µM
Outline: as §1

AA1029 = experiment: as above; conditions: P. falciparum in erythrocytes, SYBR Green DNA, 72 h; series mostly up to 28.7 µM
Outline: as §1

AS120 = experiment: as above; conditions: P. falciparum in erythrocytes, SYBR Green DNA, 72 h; series mostly up to 28.7 µM
Outline: as §1

[5] = Quantitative High-Throughput drug screen in 47 multiple myeloma cell lines against the NCATS MIPE library collection: KMS11_JCRBsus cell viability assay (AID 1919873); also: nearly all actives have a fitted effect of over 50% in size
Outline: (§2)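 qHTS format: cells plated (500/well), pin-dosed with MIPE 4.0 compounds, kept 48 h at 37 °C. Readout was CellTiter-Glo luminescence, median RLU.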

[6] = Quantitative High-Throughput drug screen in 47 multiple myeloma cell lines against the NCATS MIPE library collection: KMS28BM_JCRB cell viability assay (AID 1919874); also: nearly all actives have a fitted effect of over 35% in size; also: potency is read from the fitted curve at half-maximal effect
Outline: as §2

[7] = measured here: PEO1 parental Z-AUC
[8] = TFE3-RCC UOK109 viability, measured here: UOK109 Z-AUC
[9] = TFE3-RCC viability, measured here: UOK124 Z-AUC
[10] = TFE3-RCC viability, measured here: UOK145 Z-AUC
[11] = at 28.7 µM (top of the series), parasite line A
[12] = at 28.7 µM (top of the series), parasite line B

Row | Structure (SMILES) | Potency [1] | Z-AUC [2] | Z-AUC [2, 7] | Z-AUC ([2]; measured here: PEO4 Z-AUC) | Potency ([3]; TFE3-RCC UOK109 viability, active = Z-AUC below -0.8 in all three lines) | z-score [3, 8] | z-score [3, 9] | z-score [3, 10] | activity, negative = inhibition [4, 11] | activity, negative = inhibition [4, 12] | Potency (3D7) | Potency (7G8) | Potency (AA1029) | Potency (AS120) | Potency [5] | Potency [6] | activity, negative = inhibition ([4]; at 12.8 µM (top of the series), parasite line A) | activity, negative = inhibition ([4]; at 12.8 µM (top of the series), parasite line B) | Potency ([4]; parasite line B)
1 | CCCOc1ccc2nc(NC(=O)OC)[nH]c2c1 | 0.0105 µM (active) | -0.576 (inactive) | -0.504 | -0.563 | 0.00743 µM (active) | -2.25 | -3.82 | -2.16 | -0.812% (inactive) | 13.5% (inactive) | inactive | inactive | inactive | inactive | – | – | – | – | –
2 | CCCc1cc(=O)[nH]c(=S)[nH]1 | inactive | -0.283 (inactive) | -0.244 | 0.119 | – | – | – | – | 3.45% (inactive) | 5.92% (inactive) | inactive | inactive | inactive | inactive | inactive | – | – | – | –
3 | CN1CCC(=C2c3ccccc3CCc3sccc32)CC1 | inactive | -0.614 (inactive) | -1.2 | -0.893 | – | – | – | – | -27.4% (inactive) | -20.6% (inactive) | inactive | 11.2 µM (active) | 6.31 µM (active) | – | – | 10.5 µM (active) | – | – | –
4 | CN1C(C(=O)Nc2ccccn2)=C(O)c2sccc2S1(=O)=O | inactive | 1.5 (inactive) | 1.16 | 1.02 | – | 1.14 | 0.504 | 0.557 | – | – | inactive | inactive | inactive | inactive | – | – | -2.2% (inactive) | -4.64% (inactive) | –
5 | Nc1cccc2c1CN(C1CCC(=O)NC1=O)C2=O (stereo not drawn) | inactive | – | – | – | – | 0.87 | 1.94 | 0.731 | 12.2% (inactive) | 5.27% (inactive) | inactive | inactive | inactive | inactive | – | inactive | – | – | –
6 | C[Se]CCC(N)C(=O)O (stereo not drawn) | inactive | 0.282 (inactive) | 1.03 | 1.31 | – | 1.47 | 0.35 | 0.0936 | 6.19% (inactive) | -13.4% (inactive) | inactive | inactive | inactive | inactive | inactive | – | – | – | –
7 | NCCCCNCCCN | 20.9 µM (active) | 0.434 (inactive) | 1.13 | 0.641 | – | – | – | – | – | – | – | – | – | – | – | inactive | – | – | –
8 | CCC(C)(Oc1ccc(C2(c3ccc(OC(C)(CC)C(=O)O)cc3)CCCCC2)cc1)C(=O)O (stereo not drawn) | inactive | 0.486 (inactive) | 0.92 | 0.795 | – | – | – | – | 2.31% (inactive) | -9.49% (inactive) | inactive | inactive | inactive | inactive | inactive | – | – | – | –
9 | Cc1ccc(NC(=O)c2ccc(CN3CCN(C)CC3)cc2)cc1Nc1nccc(-c2cccnc2)n1 | inactive | -0.776 (inactive) | -0.808 | -0.886 | – | – | – | – | – | – | – | 7.94 µM (active) | 11.2 µM (active) | 8.91 µM (active) | – | inactive | – | – | 11.2 µM (active)
